Source: PubChem BioAssay AID485314 (National Center for Advancing Translational Sciences (NCATS), 2010)
Out of some 340,000 compounds screened, about 4,500 (1.3%) were called active. A call without a number means that no potency is given here. Roughly 5% stayed inconclusive and do not appear here. The call rests on the fitted dose curve; in most records, active means well fitted inhibition curve with a large enough effect; inconclusive means small, poorly fitted or top-dose-only effect, or another doubt; inactive means no such curve, though single readings can be large or run the other way. Only a selection was taken, and actives are over-represented in it overall.

target: DNA polymerase beta (Homo sapiens) (UniProt P06746); assay: qHTS Assay for Inhibitors of DNA Polymerase Beta; conditions: Pol beta primer extension/strand displacement, fluorescence kinetic; series mostly up to 114 µM
How it was run: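 Values derive from four-parameter Hill fits of normalized kinetic data: reads at 0 and 10 min following addition of 50 nM substrate to 10 nM Pol beta preincubated 15 min with compound.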
Potency means the concentration at half of the fitted maximal effect.

SMILES | Potency
COc1ccc(S(=O)(=O)NCC(c2ccc(N(C)C)cc2)N2CCc3ccccc32)cc1OC (centres undefined) | inactive
Cc1ccccc1Nc1nnc(SCC(=O)c2cc3ccccc3o2)s1 | inactive
CC1CN(C(=O)N2CCC(C(=O)NCc3cccs3)CC2)c2ccccc2O1 (centres undefined) | inactive
Cc1cc(C)cc(NC(=O)c2cnc3sc(N4CCCC4)nn3c2=O)c1 | inactive
NC(=O)c1ccc(NC(=O)COC(=O)c2ccc([N+](=O)[O-])cc2)cc1 | inactive
COc1cccc(OCc2nnc3n2N=C(c2ccccc2)C(CC(=O)O)S3)c1 (centres undefined) | inactive
Cc1c(C(=O)Nc2cccc(Cl)c2)oc2ccc(S(=O)(=O)N3CCOCC3)cc12 | inactive
O=C(NCc1ccco1)c1nc2ncccn2n1 | inactive
CCCCN(C)S(=O)(=O)c1ccc(C(=O)Nc2sc3c(c2C(N)=O)CC(C)(C)NC3(C)C)cc1 | inactive
C/C=C(/C)C(=O)Nc1cccc(C2=NOC3(C2)C[C@@H](C(N)=O)N(C(=O)C2(C)CC2)C3)c1 (some centres undefined) | inactive
Fc1ccccc1Oc1ncnc2c1oc1ccccc12 | inactive
COc1ccc(-c2nc3sc(CCNC(=O)C(C)(C)C)c(C)n3n2)cc1 | inactive
Cc1cccc(C(=O)N2c3nc(-c4ccco4)nn3C3(CCCCC3)[C@@H]3CCCC[C@@H]32)c1 | inactive
CCc1nc(Nc2ccc(NC(C)=O)cc2)c2oc3ccccc3c2n1 | inactive
COc1ccc(S(=O)(=O)c2cn(C)c3cc(N4CCCCC4)c(F)cc3c2=O)cc1 | inactive
O=C(c1cc2cc(Br)cc(Br)c2oc1=O)N1CCOCC1 | inactive
Cc1ccc2nc(-c3ccccn3)cc(C(=O)Nc3ccc4c(c3)OCO4)c2c1 | inactive
CCN1CCN(c2ncnc3c2cnn3-c2ccc(C)c(C)c2)CC1 | inactive
CCN1/C(=C/c2ccc3ccc(C)cc3[n+]2CC)Sc2ccccc21 | 31.6 µM (active)
Cc1ccc(N2NC(=O)/C(=C/C=C/c3ccco3)C2=O)cc1C | 35.5 µM (active)
Cc1ccc2nc(-c3ccc(O)cc3)c(Nc3ccc4c(c3)OCO4)n2c1 | inactive
O=C(CSC(=S)N1CCOCC1)c1ccccc1 | inactive
S=c1[nH]nc(-c2cc(-c3ccsc3)n[nH]2)n1-c1ccccc1 | inactive
O=C1N/C(=C/c2cccn2-c2ccccc2)C(=O)N1c1cccc(Cl)c1 | inactive
Cc1n[nH]c(=O)nc1N/N=C/c1cccs1 | inactive

SMILES | Potency
COc1ccc(OCC(=O)NNC(=O)c2ccc(-c3ccccc3)cc2)cc1 | 44.7 µM (active)
Cc1cccc(N2CCN(C(=O)CCSCc3ccccc3F)CC2)c1C | inactive
CC(C)(C)OC(=O)NNc1c2ccccc2nc2ccccc12 | inactive
NC(=O)c1c(NC(=O)CSc2nnc(-c3ccco3)n2N)sc2c1CCCC2 | 39.8 µM (active)
CSC1=N/C(=C\C=C\c2cccs2)C(=O)S1 | 20 µM (active)
O=C(Cc1ccc([N+](=O)[O-])cc1)N/N=C/c1ccco1 | inactive
COc1ccc(-c2noc(-c3ccc(N4CCN(c5ccccc5)CC4)c([N+](=O)[O-])c3)n2)cc1OC | 89.1 µM (active)
CCc1nnc(NC(=O)/C=C/c2ccc(C)o2)s1 | inactive
CCOc1ccc(N(C)S(=O)(=O)c2cc(-c3cnc(C)o3)ccc2OC)cc1 | inactive
O=C(N/N=C/c1ccc(O)c(O)c1)C1c2ccccc2Oc2ccccc21 | 7.08 µM (active)
CCOc1ccc2nc(N3CCCC(C(=O)Nc4cc(C)ccc4C)C3)sc2c1 (centres undefined) | inactive
COc1ccccc1-c1noc(-c2ccc(NCc3ccccc3)c([N+](=O)[O-])c2)n1 | inactive
CCN(CC)c1ccc(NS(=O)(=O)c2cc(-c3cc(C)no3)ccc2C)c(C)c1 | inactive
CCC(C)NC(=O)C1c2ccccc2Oc2ccccc21 (centres undefined) | inactive
Cc1ccc(C(=O)NNC(=O)c2cc3cc4ccccc4nc3s2)cc1 | 50.1 µM (active)
Cc1ccc(S(=O)(=O)c2nc(-c3cccs3)oc2N2CCCCC2)cc1 | inactive
COc1ccccc1N1CC(C(=O)Nc2ccc(S(=O)(=O)N3CCOCC3)cc2)CC1=O (centres undefined) | 79.4 µM (active)
Cc1nnc(NC(=O)/C=C/c2ccco2)s1 | 31.6 µM (active)
Cc1ccc2nc(-c3ccncc3)cc(C(=O)Nc3ccc4c(c3)OCCO4)c2c1 | inactive
Cc1nc2c(-c3ccc(F)cc3)c(C)nn2c(C)c1CCC(=O)NCc1ccco1 | inactive
O=C(NCCSc1ccccc1)c1ccco1 | inactive
CCn1cc(C(=O)NCc2ccc(C)cc2)c(=O)c2cc(S(=O)(=O)N3CCc4ccccc4C3)ccc21 | inactive
CCCCN(CCCNC(=O)c1cc(Nc2ccccc2OC)nc2ccccc12)c1ccccc1 | inactive
CC(=O)c1ccc(S(=O)(=O)N2CCN(C(=O)/C=C/c3ccc4ccccc4n3)CC2)cc1 | 11.2 µM (active)
CCN(CC)c1ccc(NC(=O)Cn2nc3c(cc2=O)CCCC3)c(C)c1 | inactive

SMILES | Potency
CC(/C=C/C1(O)C(C)CC(=O)CC1(C)C)OC1OC(CO)C(O)C(O)C1O (centres undefined) | 28.2 µM (active)
COc1cccc(-c2nnc3n(CCc4ccccc4)c(=O)c4ccccc4n23)c1O | inactive
CCOC(=O)c1c(NC(=O)COc2cc(C)ccc2C(C)C)sc(C)c1C | inactive
CC(C)Nc1nnc(SCC(=O)c2c[nH]c3ccccc23)s1 | inactive
Cc1ccc(-c2cnc(NCc3ccc(C(C)C)cc3)n2C)cc1 | inactive
O=C(CN1CCSc2ccccc21)N1CCN(c2ccccc2)CC1 | inactive
Cc1ccc(CCNC(=O)c2ccc(CNS(=O)(=O)c3ccc(C)cc3)cc2)cc1 | inactive
CCc1cc2c(-c3ccccc3)cc(=O)oc2c2c1OCN(Cc1ccc(C)cc1)C2 | inactive
O=C(COC(=O)C12CC3CC(CC(C3)C1)C2)NCc1ccco1 | 14.1 µM (active)
CCOC(=O)CCCNC(=O)COC(=O)/C=C/c1ccc2c(c1)OCO2 | inactive
COc1ccc(C2=NC(c3ccncc3)=Nc3ccc(Br)cc3N2)cc1 | inactive
O=C(CC(c1cccs1)N1Cc2ccccc2C1=O)Nc1ccc(F)c(F)c1 (centres undefined) | inactive
CCOC(=O)c1cc(Sc2ccccc2N)cc(C(=O)OCC)n1 | 25.1 µM (active)
Cc1nnc(SCC(=O)Nn2cnnc2)s1 | inactive
CC(C)C(=O)Nc1nc2c(s1)CC(C(C)(C)C)CC2 (centres undefined) | inactive
O=C(N/N=C/c1ccccn1)c1ccc(S(=O)(=O)N2CCCCCC2)cc1 | 20 µM (active)
O=C(c1cc2c(s1)CCC2)N1CCN(c2ccccc2)CC1 | 17.8 µM (active)
CCc1cccc(C)c1NC(=O)CSc1nnc(-c2ccco2)n1N | inactive
O=C(Nc1ccc(OC(F)(F)F)cc1)C1CCCN(S(=O)(=O)c2ccc(Br)s2)C1 (centres undefined) | inactive
CN(Cc1ccccc1)c1ncnc2onc(-c3ccc(F)cc3)c12 | inactive
Cc1ccc(Nc2c(-c3ccc(C)cc3)nc3cnccn23)cc1 | inactive
Oc1ccc(-c2nc3ccc(Cl)cn3c2Nc2ccc3c(c2)OCO3)cc1 | inactive
CCc1ccc(NC(=O)c2sc3nc4c(cc3c2N)CN(CC)CC4)cc1 | inactive
Cc1cccc(C2CC(=O)Oc3c2c(=O)n(C)c2ccccc32)c1 (centres undefined) | inactive
Cc1ccc(NC(=O)CCC(=O)c2ccc(Br)cc2)cc1 | 89.1 µM (active)

SMILES | Potency
CCN(CCCNC(=O)c1cc2c(=O)n(CC)c3ccccc3c2s1)Cc1ccccc1 | inactive
NC(=O)CCN1CCN(S(=O)(=O)/C=C/c2ccccc2)CC1 | inactive
CCOc1ccc(NC(=O)C/C(C)=N/NC(=O)Cc2cccs2)cc1 | inactive
COc1cccc(Cn2c(SCc3ccc(C(=O)N4CCC(C)CC4)cc3)nc3ccncc32)c1 | inactive
O=C(COc1ccc(Cl)cc1)Nc1ccccc1CO | inactive
CCOC(=O)c1ccc(NC(=O)CNC(=O)c2ccco2)cc1 | 56.2 µM (active)
O=C(COc1ccc(/C=N/NC(=O)c2ccc(O)cc2)cc1)Nc1ccc([N+](=O)[O-])cc1 | 2.24 µM (active)
CCOC(=O)c1ccc(NC(=O)Cc2cccs2)cc1 | inactive
CCOc1cc(-c2nnc(SCC(=O)NC3CCCCC3)nc2-c2ccc(OC)c(OCC)c2)ccc1OC | inactive
Cc1ccccc1C(=O)Nc1nnc(S(=O)(=O)N(C)c2ccc(Cl)cc2)s1 | inactive
CC1CCC2(CC1)N=C(c1ccccc1)C(=O)N2CC(=O)Nc1ccc(F)c(Cl)c1 (centres undefined) | inactive
CCCCn1c(CNC(=O)C23CC4CC(CC(C4)C2)C3)nnc1SCC(=O)Nc1ccc(C)cc1 | inactive
COc1ccc(S(=O)(=O)Nc2cc3c(C(=O)OC(C)C)c(C)oc3c3ccccc23)cc1 | inactive
COc1cccc(NC(=O)CN2C(=O)c3ccccc3Sc3ncccc32)c1 | inactive
CCOc1cccc(-c2nn3c(-c4ccccn4)nnc3s2)c1 | inactive
CCOCCCNC(=O)c1cn(CC)c2ccc(S(=O)(=O)N3CCc4ccccc4C3)cc2c1=O | inactive
COc1cccc(C(=O)Nc2ccc(-c3cc(C(F)(F)F)nn3-c3ccccc3)cc2)c1 | inactive
O=C(/C=C/c1ccccc1)N1CCN(Cc2cc(=O)n3nc(-c4ccccc4F)sc3n2)CC1 | inactive
Cc1c(C)c2ccc(OCC(=O)N3CCC(C(=O)O)CC3)c(C)c2oc1=O | inactive
COc1cccc(CNS(=O)(=O)c2ccc3c(c2)CC(C)N3C(=O)C2CCC2)c1 (centres undefined) | inactive
O=C(NCc1ccco1)c1cccn2c(=O)c3c4c(sc3nc12)CCCC4 | 50.1 µM (active)
CCCN1CCN(C(=O)Cn2ncc3ccccc32)CC1 | 12.6 µM (active)
Cc1ccccc1-c1nc2scc(CCNC(=O)C(=O)Nc3ccc(F)cc3F)n2n1 | inactive
COc1cccc(NC(=O)Nc2ccc3c(c2)N(C)C(=O)c2ccccc2S3)c1 | inactive
